Results from PubChem BioAssay (NCI).
The panel holds about 83,000 compounds, 20% with a hit somewhere; the sample as a whole holds those more often.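 Growth was measured after 48 h exposure to one concentration of compound in 96-well plates. Values under 10 count as active.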 Unmarked numbers belong to inactive results. Activity calls are given as the source filed them.

Experiments:
Assay in all cases: NCI-60 one-dose screen, 48 h (100 = growth as untreated, 0 = no growth, -100 = all killed)
Settings in all cases: 10 µM unless noted
[1] = test system: SR leukemia
[2] = test system: RPMI-8226 leukemia
[3] = test system: OVCAR-8 ovarian
[4] = test system: OVCAR-5 ovarian
[5] = test system: SK-OV-3 ovarian
[6] = test system: IGROV1 ovarian
[7] = test system: OVCAR-3 ovarian
[8] = test system: HS 578T breast
[9] = test system: T-47D breast
[10] = test system: BT-549 breast
[11] = test system: MDA-MB-435 melanoma
[12] = test system: SW-620 colon
[13] = test system: MCF7 breast
[14] = test system: HCT-116 colon
[15] = test system: HCC-2998 colon
[16] = test system: OVCAR-4 ovarian
[17] = test system: NCI/ADR-RES ovarian
[18] = test system: KM12 colon

SMILES	growth [1]	growth [2]	growth [3]	growth [4]	growth [5]	growth [6]	growth [7]	growth [8]	growth [9]	growth [10]	growth [11]	growth [12]	growth [13]	growth [14]	growth [15]	growth [16]	growth [17]	growth [18]
Nc1n[nH]c2cccc(C#Cc3cccc(C(=O)Nc4cccc(C(F)(F)F)c4)c3)c12	72%	58.9%	76.3%	57.6%	59.6%	30.3%	73.8%	40.5%	46.9%	84.9%	52.5%	55.9%	71.6%	27.5%	62%			
OCc1cnc2ccccc2c1NC1CCCCCC1	91.4%	75%	84.7%		97.7%	95.5%	89.5%	90.5%	65%	105%	91.4%	98%	73.5%	77.9%	111%	86.3%	57.5%	96.4%
CN(C)CCn1c2ccc(Br)cc2c2nc3ccccc3nc21	11.2%	9.2% (active)	32.9%	46.4%	50.8%	18%	39.9%	77.8%	38.4%	84.4%	41.8%	17.5%	19.7%	18.2%	47.3%		31.8%	35%
O=S(=O)(NCCCNc1nccc(-c2c(-c3cccc(F)c3)nc3sccn23)n1)c1cccc(F)c1	64.9%	28%	18.4%		66%	18.9%	50.7%	63.7%	-2.25% (active)	33.3%	24%	76.7%	33.7%	48%	99.3%	26.8%	17.6%	30%
CC(C)N1C(=O)S/C(=C2/SC(=O)N(C(C)C)C2=O)C1=O	103%	93.9%	104%	101%	127%	98.9%	106%	99.7%	104%	93.6%	100%	102%	97.9%	105%	104%			99.9%
C=C(C)[C@@H]1CC[C@]2(C(=O)N3CCN(C)CC3)CC[C@]3(C)[C@H](CC[C@@H]4[C@@]5(C)CC[C@H](O)C(C)(C)[C@@H]5CC[C@]43C)[C@@H]12	-19.9% (active)	-40.1% (active)	-55% (active)		125%	-72.6% (active)	-94% (active)	-46.1% (active)	-73.8% (active)	-51.8% (active)	-82.1% (active)	-74.8% (active)	-79.6% (active)	-98.3% (active)	-85.3% (active)	-79.6% (active)	-42.7% (active)	-80.7% (active)
C=C1C(=O)O[C@H]2[C@H]1CC/C(CNC(=O)/C=C/c1ccccc1)=C\CC[C@@]1(C)O[C@@H]21	6.13% (active)	-10.5% (active)	5.85% (active)		109%	-16.9% (active)	-85.1% (active)	28.6%	-12.1% (active)	-56.8% (active)	-8.54% (active)	-68.4% (active)	-22.2% (active)	-58.9% (active)	-7.49% (active)	38.5%	69.1%	76.5%
Cc1c(C(=O)NCCC(=O)NO)sc2ncnc(Nc3ccc(NC(=O)Nc4cccc(C(F)(F)F)c4)cc3)c12	101%	102%	102%		115%	102%	112%	93.5%	101%	137%	103%	104%	89.2%		112%	105%	103%	100%
C=C1C(=O)O[C@H]2[C@H]1CC/C(COC(=O)NCc1c[nH]c3ccc(Cl)cc13)=C\CC[C@@]1(C)O[C@@H]21	7.4% (active)	-35.5% (active)	-59.2% (active)	-27.7% (active)	90.5%	-65.8% (active)	-87.2% (active)		-76.2% (active)	-65.6% (active)	-88.4% (active)	-74.3% (active)	17.2%	-90.1% (active)	70.4%		48.1%	13.8%
CNC(=O)c1cccc(Cn2nc(C)c(NC(=O)c3ccc(COc4ccc(C(F)(F)F)cc4C)cc3)c2C)c1	23.3%	27.3%	33.9%		70.9%	63.8%	34%	84.9%	6.16% (active)	19.7%	36.2%	77.3%	21.7%	29.2%	68.5%	29.6%	35.4%	
CCOC(=O)Nc1ccc(-c2ccc3c(c2)NC(=O)/C3=C\c2ccc[nH]2)cc1	19.3%	100%	105%		91%	94.1%	106%	106%	6.7% (active)	56.4%	102%	113%	10%	107%	85.8%	45%	102%	63.6%
COc1ccc(OC)c(CCn2cncc2-c2c[nH]c3ccccc23)c1	60.1%	45.6%	89.4%		72.9%	44%	57%		45.8%	83.8%	58.9%		71%	77.7%	91.8%	44.6%	71.1%	
CC[C@]12C=CCN3CC[C@@]4(c5cc(NC(=O)CCC(=O)O[C@H]6CC[C@H]7[C@@H]8CCC9=CC(=O)CC[C@@H]9[C@H]8CC[C@]67C)c(OC)cc5N(C)[C@H]4[C@@](O)(C(=O)OC)[C@@H]1OC(C)=O)[C@@H]32	40%	54.6%	75.6%		104%	61.6%	80.8%		53%	77.6%	20.7%	86.9%	80%	62.5%	91.9%		80.1%	73.1%
O=C(/C(=C/c1ccc([N+](=O)[O-])cc1)SCc1ccc(F)cc1)c1ccc(F)cc1	6.69% (active)	-28.7% (active)	93.1%		103%	78%	82.9%	89.2%	79.8%	98.2%	85%	-27.5% (active)	9.8% (active)	-25.2% (active)	88.4%	73.2%	77.1%	59.8%
COc1ccc(C(=O)c2cc(C)c(OC)c(C)c2)c(OC)c1OC(=O)C(Cl)Cl	16%	23.4%	10.1%		-2.06% (active)	22.3%	-4.52% (active)	20.5%	59.5%	11.4%	-28.4% (active)	20%	12.4%	1.56% (active)	9.93% (active)		-3.92% (active)	8.08% (active)
CNCCn1c(=O)c2cc(OC)c(OC)cc2c2ccc3cc4c(cc3c21)OCO4	-22.4% (active)	-27.6% (active)	10.2%	4.57% (active)	-0.269% (active)	0.994% (active)	-6.33% (active)	4.39% (active)	6.22% (active)	-19.8% (active)	-61% (active)	-47.4% (active)	7.12% (active)	2.87% (active)	-51.6% (active)		4.99% (active)	3.17% (active)
CCOC(=O)c1ccc2c(c1)ncn2-c1ccc(NC(=O)Nc2cccc(C)c2)cc1	19.9%	45.5%	83.8%		97.5%	98.9%	96.9%		31.2%	115%	77.6%	81.6%	54.7%	57.2%	90.6%	75.7%	72.2%	27.7%
COc1ccc(C/C(C)=C(/c2ccc(OCCCN(C)C)cc2)c2ccc(OC(C)=O)cc2)cc1	9.44% (active)	79.2%	95.5%		88%	58.4%	91.1%	64.1%	56.4%	89%	48.4%	87.8%	18.1%	55.3%	70.3%	79.6%	92.3%	80.7%
